Experimental data from PubChem BioAssay (NCATS).
Records with an inconclusive call do not appear. Unless noted, the call rests on the fitted dose curve; in most records, active means well fitted curve in either direction with a large enough effect (not every such curve was filed as active); inconclusive means small, poorly fitted or top-dose-only effect, or another doubt; inactive means flat fitted curve, though single readings scatter.

What was measured:
[1] = AP1 Signaling Pathway (AID 357); conditions: ME-180 AP-1-bla reporter, EGF-induced, beta-lactamase ratio, 5 h; at 17.2 µM (top of the series) unless noted;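 further: ME-180 reporter cells stimulated with EGF at its EC50 level; on the % scale 0 is the no-effect control and ±100 the full control effect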
Procedure, shortened: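 AP-1-bla ME-180 cells, Opti-MEM + 0.5% dialyzed FBS, plated overnight 37 °C. Cpd titration + EC50 EGF, 5 h 37 °C. CCF4 2.5 h RT; ex 405, em 460/530 ratio → %activity, AC50.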

[2] = NFAT Signaling Pathway (AID 444); conditions: Jurkat NFAT-bla M1, carbachol, beta-lactamase ratio, 5 h; at 17.2 µM (top of the series) unless noted;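 further: carbachol stimulus at about its EC50 of 1 µM final; on the % scale 0 is the no-effect control and ±100 the full control effect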
Procedure, shortened: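 Read-out: CCF4 FRET ratio (460 nm/530 nm) after 1 h RT dye loading, used for %activity and AC50 from titration series. Cells: Jurkat NFAT-β-lactamase/M1 line, treated with compound plus 1 uM carbachol for 5 h, 37 °C.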

[3] = Stat Signaling Pathway (AID 446); conditions: ME-180 (cervical carcinoma) SIE beta-lactamase reporter, IL-6 stimulated, 5 h; at 17.2 µM (top of the series) unless noted;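 further: ME-180 cervical cancer cells given 40 pM IL-6 alongside compound; SIE-controlled beta-lactamase reporter measured as 460/530 nm FRET emission ratio; on the % scale 0 is the no-effect control and ±100 the full control effect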
Procedure, shortened: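 Compound effects on IL-6-induced STAT reporter activity were measured in ME-180 cells. After overnight culture, cells were co-treated with 40 pM IL-6 for 5 hrs before beta-lactamase substrate loading at room temperature.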

[4] = molecular target: Glucocorticoid receptor (Homo sapiens) (UniProt P04150); test: GR-GFP Redistribution (AID 450;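 active means compounds whose dose series gives a full or clear partial fitted curve of increased nuclear translocation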; further: potency means the concentration at half of the fitted maximal effect)
Sequence of Glucocorticoid receptor (Homo sapiens) (P04150 whole entry, looked up): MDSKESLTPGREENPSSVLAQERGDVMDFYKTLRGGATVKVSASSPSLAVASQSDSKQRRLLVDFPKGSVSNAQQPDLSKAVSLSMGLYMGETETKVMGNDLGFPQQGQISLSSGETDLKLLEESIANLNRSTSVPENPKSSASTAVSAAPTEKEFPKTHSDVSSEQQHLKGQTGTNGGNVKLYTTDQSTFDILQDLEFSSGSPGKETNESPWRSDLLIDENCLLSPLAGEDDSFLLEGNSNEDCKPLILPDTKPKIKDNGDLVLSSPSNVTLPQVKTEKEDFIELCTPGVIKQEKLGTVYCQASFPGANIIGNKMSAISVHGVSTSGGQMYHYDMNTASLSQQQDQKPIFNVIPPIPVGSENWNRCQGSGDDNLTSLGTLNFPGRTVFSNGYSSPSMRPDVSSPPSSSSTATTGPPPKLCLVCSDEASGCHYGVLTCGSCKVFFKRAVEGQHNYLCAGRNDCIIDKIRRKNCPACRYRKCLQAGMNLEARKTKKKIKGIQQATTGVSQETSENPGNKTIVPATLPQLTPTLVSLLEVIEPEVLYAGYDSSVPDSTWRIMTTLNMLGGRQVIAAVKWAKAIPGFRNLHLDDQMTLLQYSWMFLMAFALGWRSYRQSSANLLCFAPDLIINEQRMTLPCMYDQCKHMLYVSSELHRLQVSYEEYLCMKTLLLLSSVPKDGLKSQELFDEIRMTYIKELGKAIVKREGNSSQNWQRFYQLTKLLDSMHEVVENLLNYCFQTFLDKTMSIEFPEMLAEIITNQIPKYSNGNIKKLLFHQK

N#Cc1nc(-c2cccs2)oc1NCCc1ccccc1
inactive: activity change, negative = inhibition [1] -17.4% | activity change, negative = inhibition [2] -0.887% | activity, negative = inhibition [3] -12.8% | Potency [4] > 20.6 µM

CSc1nc(N)nc(SCC(=O)CC(=O)OC(C)C)c1C#N
inactive: activity change, negative = inhibition [1] -2.75% | activity change, negative = inhibition [2] 5.87% | activity, negative = inhibition [3] -1.28% | Potency [4] > 20.6 µM

C=C(c1ccc(OCCO)cc1)c1ccc(OCCO)cc1
inactive: activity change, negative = inhibition [1] -5.64% | activity change, negative = inhibition [2] -1.3% | activity, negative = inhibition [3] -3.23% | Potency [4] > 20.6 µM

COc1ccc(N/C(=N\c2nc(C)cc(C)n2)NC(=O)C(C)C)cc1OC
inactive: activity change, negative = inhibition [1] -12.4% | activity change, negative = inhibition [2] 21.2% | activity, negative = inhibition [3] -1.06% | Potency [4] > 20.6 µM

CCCc1nc2n[nH]c(N)c2c2c1COC(C)(C)C2
inactive: activity change, negative = inhibition [1] 2.75% | activity change, negative = inhibition [2] -0.018% | activity, negative = inhibition [3] 2.38% | Potency [4] > 20.6 µM

CC(=O)/C=C(\C)NCCNc1c(F)c(F)c(CO)c(F)c1F
inactive: activity change, negative = inhibition [1] -4.08% | activity change, negative = inhibition [2] 1.05% | activity, negative = inhibition [3] -2.87% | Potency [4] > 20.6 µM

O=C(CC(c1ccc(F)cc1)c1ccco1)N1CCCC1 (stereo not given)
inactive: activity change, negative = inhibition [1] -6.27% | activity change, negative = inhibition [2] -22.2% | activity, negative = inhibition [3] -1.51% | Potency [4] > 20.6 µM

COc1ccc(CN2CCC(=O)NC2=O)cc1
inactive: activity change, negative = inhibition [1] 9.75% | activity change, negative = inhibition [2] -0.653% | activity, negative = inhibition [3] 9.56% | Potency [4] > 20.6 µM

N#CC1=C(C=Nc2ccccc2O)CCC1
inactive: activity change, negative = inhibition [1] 12.3% | activity change, negative = inhibition [2] 8.46% | activity, negative = inhibition [3] -1.34% | Potency [4] > 20.6 µM

CCN(CC)CCN1C(=O)C(O)=C(C(=O)c2cccs2)C1c1ccccn1 (stereo not given)
inactive: activity change, negative = inhibition [1] -0.981% | activity change, negative = inhibition [2] 9.2% | activity, negative = inhibition [3] -0.0775% | Potency [4] > 20.6 µM

CC1CCc2cc(F)cc3c(O)c(C(=O)NCC4CCCO4)c(=O)n1c23 (stereo not given)
inactive: activity change, negative = inhibition [1] -6.28% | activity change, negative = inhibition [2] -19.9% | activity, negative = inhibition [3] 1.8% | Potency [4] > 20.6 µM

Cn1ncc(N=Cc2ccccc2O)c1C(=O)Nc1ccccc1
inactive: activity change, negative = inhibition [1] -7.55% | activity change, negative = inhibition [2] 7.01% | activity, negative = inhibition [3] 0.0885% | Potency [4] > 20.6 µM

COc1cccc(COc2nc3c(c(=O)n(C)c(=O)n3C)n2C)c1
inactive: activity change, negative = inhibition [1] -9.75% | activity change, negative = inhibition [2] 12.8% | activity, negative = inhibition [3] -3.58% | Potency [4] > 20.6 µM

COc1ccc(C(=O)c2ccc(N3CCOCC3)cc2)c(OC)c1
inactive: activity change, negative = inhibition [1] -17.3% | activity change, negative = inhibition [2] 13.3% | activity, negative = inhibition [3] 1.25% | Potency [4] > 20.6 µM

Clc1ccc(-n2ncc3c(NCCCn4ccnc4)ncnc32)cc1
inactive: activity change, negative = inhibition [1] -4.22% | activity change, negative = inhibition [2] -6.43% | activity, negative = inhibition [3] -0.823% | Potency [4] > 20.6 µM

CC12CCC(C(=O)NCCCN3CCOCC3)(OC1=O)C2(C)C (stereo not given)
inactive: activity change, negative = inhibition [1] 12% | activity change, negative = inhibition [2] 10.5% | activity, negative = inhibition [3] 3.88% | Potency [4] > 20.6 µM

Cc1ccc(-n2ncc3c(NCCCN4CCCC4=O)ncnc32)c(C)c1
inactive: activity change, negative = inhibition [1] -15.8% | activity change, negative = inhibition [2] 11.5% | activity, negative = inhibition [3] 9.31% | Potency [4] > 20.6 µM

CCCC(=O)N(Cc1cc2ccccc2[nH]c1=O)c1ccccc1OC
inactive: activity change, negative = inhibition [1] -6.44% | activity change, negative = inhibition [2] 22.4% | activity, negative = inhibition [3] 5.08% | Potency [4] > 20.6 µM

CCN(CC)CCN1C(=O)C(O)=C(C(=O)c2ccco2)C1c1ccccn1 (stereo not given)
inactive: activity change, negative = inhibition [1] -3.97% | activity change, negative = inhibition [2] -0.0336% | activity, negative = inhibition [3] 3.83% | Potency [4] > 20.6 µM

CC(=O)c1c(C(C)=O)c(C)n(NC(=O)c2ccncc2)c1C
inactive: activity change, negative = inhibition [1] 2.53% | activity change, negative = inhibition [2] 3.09% | activity, negative = inhibition [3] 17% | Potency [4] > 20.6 µM

CCOC(=O)CC(=O)CSc1[nH]c(=O)cc(C)c1C#N
inactive: activity change, negative = inhibition [1] 8.86% | activity change, negative = inhibition [2] 2.85% | activity, negative = inhibition [3] 13.5% | Potency [4] > 20.6 µM

c1cc(-c2nnc3sc(C4CCCCC4)nn23)ccn1
inactive: activity change, negative = inhibition [1] -28.7% | activity change, negative = inhibition [2] -22.5% | activity, negative = inhibition [3] -15.8% | Potency [4] > 20.6 µM

COc1ccc(-n2c(=O)c3c4c(sc3n3c(C)nnc23)CC(C)CC4)cc1 (stereo not given)
inactive: activity change, negative = inhibition [1] -0.998% | activity change, negative = inhibition [2] -0.396% | activity, negative = inhibition [3] 10.9% | Potency [4] > 20.6 µM

CN(C)CCCN1C(=O)C(O)=C(C(=O)c2cc3ccccc3o2)C1c1ccccn1 (stereo not given)
inactive: activity change, negative = inhibition [1] 7.64% | activity change, negative = inhibition [2] 7.35% | activity, negative = inhibition [3] -0.93% | Potency [4] > 20.6 µM

O=C(O)CC(SCc1ccc(C(=O)O)o1)C(=O)O (stereo not given)
inactive: activity change, negative = inhibition [1] 7.18% | activity change, negative = inhibition [2] -1.8% | activity, negative = inhibition [3] 0.837% | Potency [4] > 20.6 µM
